SMILES strings stand for the structures. This is part of a sample that, as a whole, favours compounds with a hit. Of some 79,000 tested, about 15% had one in any assay. Unmarked numbers belong to inactive results. Calls of active or inactive are those of the source. No stated cut-off is given here; in the data, active means growth inhibition above about 70%; inactive means the rest.

From PubChem BioAssay (NCI) come the findings set out here.

This assay in a line: NCI Yeast Anticancer Drug Screen. Data for the wt2 strain (AID 169).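 Further: 0% = growth of vehicle-treated yeast cultures.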 To be noted: S. cerevisiae wt2 strain growth inhibition, stronger effect = higher value. Here is the method:
Growth inhibition of yeast strains with defined genetic alterations is measured as a screen for potential anti-cancer activity. Selected strains with alterations in DNA damage repair or cell cycle control were exposed to compounds and growth inhibition was measured relative to vehicle treated controls. The strain used in this assay is wt2

Take `COc1ccc2nc3cccc([N+](=O)[O-])c3c(NCCCO)c2c1`: the growth inhibition runs as follows: (at 1.2 µM) 6%; (at 3.7 µM) 33%; (at 11.0 µM) 88% (active); (at 33.0 µM) 96% (active); (at 100.0 µM) 98% (active).

Consider `O=C(O)CN(CCNC(=O)OCC1c2ccccc2-c2ccccc21)CCNC(=O)OCC1c2ccccc2-c2ccccc21`, for which the growth inhibition is -3% (at 1.2 µM); -3% (at 3.7 µM); 75% (active) (at 11.0 µM); 98% (active) (at 33.0 µM); 95% (active) (at 100.0 µM).

Take `O=[N+]([O-])C(=C(NCc1ccccc1)NCc1ccccc1)C(Cl)=C(Cl)Cl`: the growth inhibition was 1% (at 1.2 µM); 2% (at 3.7 µM); 9% (at 11.0 µM); 19% (at 33.0 µM); 70% (active) (at 100.0 µM).

Take `CN(C)N=Nc1ccc(NC=O)cc1`: the growth inhibition (at 1.2 µM) is 18%; the growth inhibition (at 3.7 µM) was 9%; the growth inhibition (at 11.0 µM) was 14%; the growth inhibition (at 33.0 µM) was 96% (active); the growth inhibition (at 100.0 µM) is 99% (active).

On to `CCCCCC(=O)C(C)(c1nc2n(c1O)/C(=N/C(=O)Nc1ccc(Cl)cc1)N=N2)c1nc2n(c1O)/C(=N/C(=O)Nc1ccc(Cl)cc1)N=N2`, for which the growth inhibition was -1% (at 1.2 µM); -1% (at 3.7 µM); 4% (at 11.0 µM); 19% (at 33.0 µM); 45% (at 100.0 µM).

On to `Cc1ccccc1C1=C(CC(=O)O)c2ccccc2CC1C` (stereo not given), for which the growth inhibition reads like this: (at 1.2 µM) 5%; (at 3.7 µM) 7%; (at 11.0 µM) 37%; (at 33.0 µM) 97% (active); (at 100.0 µM) 98% (active).

Consider `O=C1C(Br)=CC(Br)(Br)C=C1Br`, for which the growth inhibition is, setting by setting: (at 1.2 µM) -9%; (at 3.7 µM) -11%; (at 11.0 µM) 51%; (at 33.0 µM) 96% (active); (at 100.0 µM) 98% (active).

`CN(Cc1cccc2ccccc12)Cc1cccc2ccccc12`: the growth inhibition is, setting by setting: (at 1.2 µM) -2%; (at 3.7 µM) 0%; (at 11.0 µM) -4%; (at 33.0 µM) 3%; (at 100.0 µM) 9%.
